Measured values published in PubChem BioAssay AID463173 (ICCB-Longwood Screening Facility, Harvard Medical School, 2010).
The campaign covered roughly 52,000 compounds. About 1,700 (3.3%) were called active. Only a selection was taken, and actives are over-represented in it overall. A number with no mark means an inactive call. No stated cut-off is given here; in the data, active means survival mostly below about 52% (no sharp cut-off); inactive means mostly above about 56%.

tested on: Wild type; test: growth inhibition of S. aureus wild type versus tarO mutant, primary screen, teichoic acid synthesis inhibitors, RN4220, OD600 (AID 463173); details: S. aureus RN4220 wild type/DeltatarO growth, OD600, 18 h, active compounds read low, screened at 18.75 µg/mL (by protocol)

SMILES	survival
Cc1nn(-c2ccc(F)cc2)c(-n2cccc2)c1C(=O)NCCc1ccc(Cl)cc1	54%
COC(=O)c1ccc(NS(=O)(=O)c2c(C)nc3sccn3c2=O)cc1	85%
Oc1c(C(c2ccccc2)N2CCOCC2)sc2nc(-c3ccco3)nn12 (stereo unspecified)	88%
CCCCNC(=O)c1cccc(-n2c(C)nc3cccnc32)c1	73%
COc1ccc(CNC(=O)Cc2ccc(NC(=O)N3CCSc4ncccc43)cc2)cc1OC	75%
COc1ccc(C(=O)CC2(O)C(=O)N(CCc3ccccc3)c3ccc(Br)cc32)cc1OC (stereo unspecified)	65%
COc1ccc(Nc2oc(/C=C/c3ccccc3OC)nc2C#N)cc1	86%
Cc1sc2nc(SCC(=O)N(CCO)CCO)n(C3CCCCC3)c(=O)c2c1C	106%
COc1ccccc1-c1nn(CCC(=O)Nc2ccccc2)c2nc(C)cc(C)c12	86%
COC(=O)c1c(NC(=O)CCCOc2ccccc2C)sc2c1CCC2	4% (active)
Cc1ccc(C(=O)NC2CC3CCCC(C2)N3C(=O)NC2CCCCC2)cc1 (stereo unspecified)	101%
Cc1cccc(CNC(=O)c2ccc3oc(=O)n(Cc4ccccc4)c3c2)c1	60%
Cc1cccc(-n2ncc(C(=O)Nc3ccc4c(c3)OCO4)c2C2CCN(C(=O)OC(C)(C)C)CC2)c1	89%
Cn1ncc2c(N3CCN(c4ccccc4Cl)CC3)ncnc21	127%
CCc1cccc(NC(c2nnc(-c3ccccc3)o2)c2ccc(F)cc2Cl)c1 (stereo unspecified)	70%
Cn1c(=O)c2c(-c3ccccc3)n3c(c2n(C)c1=O)C(c1cccc([N+](=O)[O-])c1)Nc1ccccc1-3 (stereo unspecified)	31%
Cc1cc(OC(C)C(=O)Nc2cccc(-c3nc4ccccc4o3)c2)cc(C)c1Cl (stereo unspecified)	55%
CC(C)CNc1nc(NC(C)(C)C)nc(Oc2ccc(=O)n(-c3ccccc3)n2)n1	84%
COc1ccc(NC(=O)c2cc3c(=O)n(Cc4cccs4)ccc3nc2C)c(OC)c1	83%

SMILES	survival
CCC(=O)N(CCC(c1ccccc1)c1ccc2c(c1)OCO2)Cc1ccc(OC(C)C)cc1 (stereo unspecified)	1% (active)
Cc1nc(SCc2ccc(Cl)cc2)c(C#N)c(C)c1Cl	32%
COc1ccc(-n2ccnc2SCC(=O)Nc2ccc(F)cc2F)cc1	143%
O=C(CCSCc1cccc(Cl)c1)NCCc1ccc(Cl)cc1	67%
COc1ccc(-c2cc(C(F)(F)F)nc(NCc3ccccc3)n2)cc1OC	66%
CCOc1ccc(C(=O)NCc2ccc3c(c2)CCN3C(=O)c2ccccc2)cc1	-4% (active)
COc1ccc(OCC(=O)N2CCN(C(=O)c3ccc(OC)c(OC)c3)CC2)cc1	134%
CCOC(=O)c1sc2ncn(CC(=O)Nc3ccc(OC)c(Cl)c3)c(=O)c2c1C	78%
O=C(Cn1ncn2nc(-c3cccs3)cc2c1=O)NCc1ccccc1Cl	94%
Cc1c(NC(=O)C(C)(C)Oc2ccc(Cl)cc2)cccc1-c1nc2ccccc2o1	1% (active)
COC(=O)Cn1c(SCCOc2ccccc2OC)nc2ccccc21	91%
O=C(Cn1ccc2cc(S(=O)(=O)N3CCCCCC3)ccc21)NCCc1ccccc1Cl	72%
Cc1ccc(NS(=O)(=O)c2ccc3nc(-c4ccccc4)[nH]c3c2)c(Br)c1	63%
CSc1ccc(CNC(=O)c2ccccc2NC(=O)c2nsc3ccccc23)cc1	90%
CCOc1ccc(-c2ncnn2-c2sc3c(c2C#N)CCCCC3)cc1	3% (active)
COc1ccc(NC(=O)CSc2nc(-c3ccccc3)nc3cc(=O)[nH]n23)cc1	73%
COc1ccc(CCC(=O)NCc2ccc3c(c2)CCN3C(=O)c2cccc(C)c2)cc1	67%
CCOc1ccc(C(=O)Nc2cc(-c3nc4ccccc4s3)ccc2OC)cc1	163%
Cc1nc2ccc(S(=O)(=O)NC(C(=O)NCc3ccc(Cl)cc3)C(C)C)cc2s1 (stereo unspecified)	133%

SMILES	survival
Cc1ccc(NC(=O)CC(C)S(=O)(=O)c2ccc3c(c2)NC(=O)CO3)c(Cl)c1 (stereo unspecified)	87%
CN(Cc1ccccc1)c1nc(-c2ccc(F)cc2)cc(C(F)(F)F)n1	80%
O=C(Nc1cccc(C(F)(F)F)c1)c1cc(-c2ccc(Cl)cc2)on1	83%
COc1ccc(-c2nc(-c3ccccc3)c(-c3ccc(O)cc3)[nH]2)cc1	3% (active)
COc1ccc(-n2c(=O)c3ccccc3n(Cc3cccc(C)c3)c2=O)cc1	75%
Cc1ccc(Cn2c(CO)cnc2SCC(=O)Nc2ccc(C)c(Cl)c2)cc1	-6% (active)
CNS(=O)(=O)c1cn(CC(=O)N2CCN(c3ccc(C(C)=O)cc3)CC2)cc1S(=O)(=O)NC	10% (active)
Cc1ccccc1C(=O)Nc1cccc(C(=O)OCc2cc(=O)n3c(C)csc3n2)c1	76%
CCOC(=O)c1cc(-c2ccccc2)n(-c2cccc(C(=O)Nc3cc(OC)cc(OC)c3)c2)c1C	88%
N#Cc1c(-n2ncnc2-c2ccc(F)cc2)sc2c1CCCCC2	-2% (active)
CC(C)CN(CC(C)C)c1nc(-c2ccc(Cl)cc2)nc2ccccc12	-1% (active)
Cc1cccc(Cn2c(COc3ccccc3)nc3ccccc32)c1	-11% (active)
CCOC(=O)CN(Cc1ccccc1)C(C(=O)NC1CCCCC1)c1ccc(C)cc1 (stereo unspecified)	-2% (active)
Cc1cc(C)cc(NS(=O)(=O)c2ccc3c(c2)OCC(C(=O)N2CCCC2)O3)c1 (stereo unspecified)	78%
CCCn1c(=O)sc2cc(NC(=O)c3ccccc3Cl)ccc21	71%
O=c1sc2ccccc2n1CCCOc1ccccc1	116%
Cc1cc(F)ccc1NC(=O)C1CCCN(C(=O)c2cnn(-c3ccccc3)c2-n2cccc2)C1 (stereo unspecified)	85%
CCN(CCCNC(=O)CN1N=C(c2ccc(OC)cc2)CCC1=O)c1cccc(C)c1	124%
